The record followed here is PubChem BioAssay (EPA / NIEHS).

The target in assay [1] is Bile acid receptor (Homo sapiens) (UniProt Q96RI1). Nature of the assay: ATG_IR1_CIS: Attagene CIS-FACTORIAL HepG2 Assay for human Nuclear Receptor Subfamily 1 Group H Member 4 (NR1H4), IR1 submotif (AID 2282946). To be noted: IR1 reporter transcription, actives raise or lower the signal. A digest of the protocol:
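Readout: reporter transcript levels by RT-PCR with fluorescent capillary electrophoresis, from HepG2 cells transiently transfected with multiplexed cis-regulated reporters and dosed 24 h. Gain- or loss-of-signal fitted versus DMSO negative control.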

Assay [2] is described as follows: ATG_GRE_CIS: Attagene CIS-FACTORIAL HepG2 Assay for human Glucocorticoid Response Elements (GRE) (AID 2282947). As to conditions: HepG2 GRE cis-reporter, Attagene multiplex mRNA; actives raise or lower the signal. In short, it runs like this:
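HepG2, transient cis-reporter transfection, 24 h. Reporter mRNA: RT-PCR then CE, fluorescence. Fit both directions vs DMSO.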

Assay [3] can be described thus: ATG_ISRE_CIS: Attagene CIS-FACTORIAL HepG2 Assay for human Interferon Regulatory Factor 1 (IRF1) binding to an Interferon-Stimulated Response Element (ISRE) (AID 2282948). As to conditions: HepG2 ISRE cis-reporter (Attagene), mRNA transcription readout; actives raise or lower the signal. A digest of the protocol:
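Signal reflects induction or loss of ISRE-linked reporter mRNA in transiently transfected HepG2 cells after a 24 h treatment, detected by fluorescent RT-PCR fragments on capillary electrophoresis and normalised to DMSO.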

Assay [4] can be described thus: ATG_M_32_CIS: Attagene CIS-FACTORIAL HepG2 Assay for M32 Transcription Factor (Internal Marker) (AID 2282949).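 Note: background control marker of the multiplexed CIS panel rather than a real target.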 As to conditions: HepG2 Attagene cis-factorial M32 reporter, mRNA; actives raise or lower the signal. In short, it runs like this: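 Transient MRTU transfection of HepG2; 24 h compound treatment; TriZol RNA, oligo(dT) RT, reporter PCR, 6-FAM primer extension, HpaI cut, CE. Gain/loss of signal vs DMSO.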

Assay [5] can be described thus: ATG_M_06_CIS: Attagene CIS-FACTORIAL HepG2 Assay for M06 Transcription Factor (Internal Marker) (AID 2282950). To be noted: HepG2 Attagene CIS-FACTORIAL M06 internal marker reporter; actives raise or lower the signal. A digest of the protocol:
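HepG2 cells transiently transfected with cis-regulated multiple reporter transcription units were exposed to chemical for 24 h; reporter mRNA was quantified by RT-PCR, 6-FAM primer labelling, HpaI digestion and capillary electrophoresis, fitted bidirectionally against DMSO.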

Assay [6] has as its target Hypoxia-inducible factor 1-alpha (Homo sapiens) (UniProt Q16665). The assay can be described thus: ATG_HIF1a_CIS: Attagene CIS-FACTORIAL HepG2 Assay for human Hypoxia Inducible Factor 1 (HIF1A) (AID 2282951). To be noted: HepG2 Attagene cis-factorial HIF1a reporter transcription; actives raise or lower the signal. In short, it runs like this: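 HepG2 cells transiently transfected with multiple cis-regulated reporter transcription units measure endogenous transcription factor activity. After 24 h exposure, reporter mRNA is quantified by RT-PCR with 6-FAM labelling, HpaI digestion and capillary electrophoresis. Bidirectional fitting against DMSO.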

The target in assay [7] is Hepatocyte nuclear factor 6 (Homo sapiens) (UniProt Q9UBC0). Nature of the assay: ATG_HNF6_CIS: Attagene CIS-FACTORIAL HepG2 Assay for human Hepatocyte Nuclear Factor 6 (HNF6) (AID 2282952). To be noted: HepG2 Attagene cis-factorial HNF6 reporter transcription; actives raise or lower the signal. A digest of the protocol: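 First, HepG2 cells were transfected with the multiplexed cis reporter library and dosed with chemical for 24 h. Next, RNA was reverse-transcribed, PCR-amplified and fluorescently labelled. Finally, HpaI-digested fragments were read by capillary electrophoresis.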

The target of assay [8] is Heat shock factor protein 1 (Homo sapiens) (UniProt Q00613). The assay can be described thus: ATG_HSE_CIS: Attagene CIS-FACTORIAL HepG2 Assay for human Heat Shock Transcription Factor 1 (HSE) (AID 2282953). As to conditions: HepG2 HSE cis-reporter, Attagene RNA transcription; actives raise or lower the signal. In short, it runs like this: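 HepG2 cells transiently transfected with multiple reporter transcription units under cis-regulatory promoter control, measuring endogenous transcription factor activity. After 24 h chemical exposure, reporter mRNA quantified by RT-PCR, fluorescent labelling, HpaI digestion and capillary electrophoresis; bidirectional fit versus DMSO.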

A short description of assay [9]: ATG_MRE_CIS: Attagene CIS-FACTORIAL HepG2 Assay for human Metal Responsive Element (MRE) (AID 2282954). As to conditions: HepG2 MRE cis-reporter transcription, Attagene multiplex; actives raise or lower the signal. In short, it runs like this: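 Readout: capillary electrophoresis of 6-FAM-labelled, HpaI-digested RT-PCR reporter products. System: HepG2 cells carrying transient multiplexed cis reporters, dosed 24 h. Analysis: bidirectional fit, DMSO baseline.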

A short description of assay [10]: ATG_PBREM_CIS: Attagene CIS-FACTORIAL HepG2 Assay for human Phenobarbital-responsive Enhancer Module (PBREM) (AID 2282955). As to conditions: HepG2 PBREM cis-reporter, Attagene multiplexed transcription; actives raise or lower the signal. In short, it runs like this: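 HepG2 cells transiently transfected with multiple cis-regulated reporter units measure endogenous transcription factor activity; 24 h compound exposure. Reporter mRNA quantified by RT-PCR, fluorescent labelling, HpaI digestion and capillary electrophoresis; bidirectional fit versus DMSO.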

Each structure is given as a SMILES string. Active and inactive are the calls of the source. Rule for the calls: active = hit-call score of the fitted dose curve at least 0.9, where 1 is the maximum; inactive = score below 0.9.

Sequence of Bile acid receptor (Homo sapiens) (Q96RI1 whole entry, looked up): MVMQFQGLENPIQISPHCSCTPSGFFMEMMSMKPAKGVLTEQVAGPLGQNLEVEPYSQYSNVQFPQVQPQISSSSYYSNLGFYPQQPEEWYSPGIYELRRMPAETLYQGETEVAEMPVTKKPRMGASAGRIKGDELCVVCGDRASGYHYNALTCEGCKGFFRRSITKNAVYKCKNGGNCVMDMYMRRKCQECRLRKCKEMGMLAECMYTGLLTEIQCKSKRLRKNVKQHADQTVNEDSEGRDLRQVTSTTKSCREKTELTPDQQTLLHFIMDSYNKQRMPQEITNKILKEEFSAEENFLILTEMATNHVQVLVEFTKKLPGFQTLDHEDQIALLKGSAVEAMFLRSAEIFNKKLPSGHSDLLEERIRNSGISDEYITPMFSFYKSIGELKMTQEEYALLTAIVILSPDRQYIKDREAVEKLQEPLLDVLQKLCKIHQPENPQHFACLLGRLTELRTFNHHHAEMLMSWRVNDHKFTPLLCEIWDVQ
Sequence of Hepatocyte nuclear factor 6 (Homo sapiens) (Q9UBC0 whole entry, looked up, the tested form may be a part): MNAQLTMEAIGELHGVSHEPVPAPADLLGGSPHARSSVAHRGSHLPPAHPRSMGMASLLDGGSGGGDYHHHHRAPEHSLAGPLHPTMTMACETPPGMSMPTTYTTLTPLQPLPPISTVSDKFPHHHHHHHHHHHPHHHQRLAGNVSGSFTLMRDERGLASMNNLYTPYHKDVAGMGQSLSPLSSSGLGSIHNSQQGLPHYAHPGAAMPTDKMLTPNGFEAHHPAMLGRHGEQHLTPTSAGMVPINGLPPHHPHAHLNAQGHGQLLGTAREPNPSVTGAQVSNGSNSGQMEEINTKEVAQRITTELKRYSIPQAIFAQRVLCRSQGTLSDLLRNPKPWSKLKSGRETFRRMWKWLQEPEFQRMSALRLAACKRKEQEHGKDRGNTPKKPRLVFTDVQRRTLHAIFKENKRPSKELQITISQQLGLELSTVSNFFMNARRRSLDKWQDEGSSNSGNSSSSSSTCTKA
Sequence of Hypoxia-inducible factor 1-alpha (Homo sapiens) (Q16665 whole entry, looked up): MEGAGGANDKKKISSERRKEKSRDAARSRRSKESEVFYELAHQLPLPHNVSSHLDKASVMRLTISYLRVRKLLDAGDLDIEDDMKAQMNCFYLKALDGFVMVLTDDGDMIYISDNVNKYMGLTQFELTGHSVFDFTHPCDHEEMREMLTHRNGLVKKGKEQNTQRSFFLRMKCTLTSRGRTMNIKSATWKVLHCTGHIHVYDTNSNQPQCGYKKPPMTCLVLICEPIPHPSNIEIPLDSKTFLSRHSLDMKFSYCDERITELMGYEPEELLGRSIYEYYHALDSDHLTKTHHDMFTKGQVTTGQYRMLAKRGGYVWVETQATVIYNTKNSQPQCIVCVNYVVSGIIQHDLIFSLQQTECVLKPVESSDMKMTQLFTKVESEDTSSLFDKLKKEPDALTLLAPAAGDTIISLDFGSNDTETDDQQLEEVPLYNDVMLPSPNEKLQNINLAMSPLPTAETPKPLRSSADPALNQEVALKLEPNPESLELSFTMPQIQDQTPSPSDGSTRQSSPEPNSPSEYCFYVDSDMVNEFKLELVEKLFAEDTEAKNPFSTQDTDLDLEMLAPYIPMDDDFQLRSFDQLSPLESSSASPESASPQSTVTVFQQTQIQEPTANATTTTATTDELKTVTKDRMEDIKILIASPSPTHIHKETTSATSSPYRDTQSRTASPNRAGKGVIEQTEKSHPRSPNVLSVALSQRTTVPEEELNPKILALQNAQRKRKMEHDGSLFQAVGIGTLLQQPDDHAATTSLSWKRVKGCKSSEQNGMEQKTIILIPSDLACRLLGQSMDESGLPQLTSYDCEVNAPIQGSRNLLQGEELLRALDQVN
Sequence of Heat shock factor protein 1 (Homo sapiens) (Q00613 whole entry, looked up): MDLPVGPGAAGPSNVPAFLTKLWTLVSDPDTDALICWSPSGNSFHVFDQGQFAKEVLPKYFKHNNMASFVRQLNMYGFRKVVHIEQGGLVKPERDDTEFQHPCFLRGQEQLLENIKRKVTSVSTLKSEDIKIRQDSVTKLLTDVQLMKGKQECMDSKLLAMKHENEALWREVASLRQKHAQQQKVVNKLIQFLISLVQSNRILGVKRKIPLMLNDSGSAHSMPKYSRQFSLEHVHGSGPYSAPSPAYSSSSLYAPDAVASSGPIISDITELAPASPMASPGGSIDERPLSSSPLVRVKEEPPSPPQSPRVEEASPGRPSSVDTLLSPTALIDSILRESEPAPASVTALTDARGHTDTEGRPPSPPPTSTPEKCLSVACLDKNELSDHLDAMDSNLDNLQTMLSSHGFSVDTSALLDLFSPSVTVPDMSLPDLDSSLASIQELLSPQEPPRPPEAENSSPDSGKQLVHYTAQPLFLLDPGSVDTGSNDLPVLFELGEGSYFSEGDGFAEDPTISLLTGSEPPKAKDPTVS

For `Nc1ccc(F)c([N+](=O)[O-])c1`, the outcome in assay [1], in assay [2], in assay [3], in assay [4], in assay [5] and in assay [6] was inactive. Further, the compound was classed as inactive in assay [7], in [8], in assay [9] and in assay [10].

On to `CC(CC(C)(C)C)CC(C)(C)CC(C)(C)C` (stereo unspecified), for which the outcome in assay [1], in assay [2], in assay [3], in assay [4], in assay [5] and in assay [6] was inactive. Also, the result in assay [7], in assay [8] and in [9] was inactive.

On to `O=S(=O)(O)c1ccc(O)c2ncccc12`, for which the call in assay [1], in assay [2], in assay [3], in [4], in assay [5] and in [6] was inactive. The result in [7], in assay [8] and in assay [9] was inactive.

For `c1ccc2c(c1)c1cccc3ccc4cccc2c4c31`, the result in assay [1], in assay [2], in assay [3], in [4], in assay [5] and in assay [6] was inactive. Further, the outcome in [7], in assay [8], in [9] and in [10] was inactive.

As to `Cc1c(Cl)c(=O)oc2cc(O)ccc12`, the result in [1], in assay [2], in [3], in [4], in assay [5] and in [6] was inactive. Besides, the compound was called inactive in [7], in [8] and in assay [9]. In addition, in assay [10], the AC50 is 37.3 µM (active).

In the case of `CCC(O)CO` (stereo unspecified), the outcome in [1], in assay [2], in [3], in assay [4], in assay [5] and in [6] was inactive. In addition, the compound was classed as inactive in [7], in assay [8], in assay [9] and in assay [10].

For the compound `CCC(=O)/C=C/C1C(C)=CCCC1(C)C` (stereo unspecified), the compound was called inactive in [1], in assay [2], in assay [3], in assay [4], in assay [5] and in [6]. Besides, the compound was classed as inactive in assay [7], in [8] and in [9].

Consider `BrC1CCC(Br)C(Br)CCC(Br)C(Br)CCC1Br` (stereo unspecified), for which the compound was called inactive in assay [1], in [2], in [4], in assay [5], in assay [6] and in [8]. For the same compound, the outcome in [10] was inactive. The values for the AC50 in assay [3], in [7] and in [9] were 87 µM (active), 87 µM (active) and 49.2 µM (active), respectively.

Regarding `O=C(O)C[C@H](O)C[C@H](O)/C=C/c1c(C2CC2)nc2ccccc2c1-c1ccc(F)cc1`, the result in assay [1], in assay [2], in assay [3], in [4], in assay [5] and in assay [6] was inactive. Besides, the outcome in assay [7], in [8], in [9] and in assay [10] was inactive.

Regarding `Nc1cc(N)cc(C(=O)O)c1`, the compound was called inactive in [1], in [2], in [3], in [4], in assay [5] and in assay [6]. Moreover, the outcome in assay [7], in assay [8] and in [9] was inactive.

With `C[Si](O[Si](C)(C)C)O[Si](C)(C)C`, the compound was called inactive in assay [1], in assay [2], in assay [3], in [4], in [5] and in assay [6]. The call in assay [7], in assay [8], in assay [9] and in assay [10] was inactive.

In the case of `CC(CCO)CCc1ccccc1` (stereo unspecified), the result in [1], in assay [2], in [3], in assay [4], in assay [5] and in [6] was inactive. Also, the outcome in assay [7], in assay [8] and in [9] was inactive.

For `COC(=O)c1ccc(C)cc1`, the outcome in [1], in assay [2], in assay [3], in [4], in [5] and in assay [6] was inactive. Further, the outcome in assay [7], in assay [8], in [9] and in assay [10] was inactive.

As to `C=CC(=O)OCCn1c(=O)n(CCOC(=O)C=C)c(=O)n(CCOC(=O)C=C)c1=O`, the AC50 in assay [1] was 24.4 µM (active); in assay [2] it was 33.4 µM (active); in [3], 13 µM (active); in assay [6], 16.8 µM (active); in [8], 54.2 µM (active); in assay [9], 9.48 µM (active). The compound was called inactive in assay [5] and in assay [10].

For the compound `N#Cc1ccccc1`, the compound was called inactive in assay [1], in assay [2], in assay [3], in assay [5], in [7] and in assay [8]. Moreover, the compound was classed as inactive in assay [9] and in assay [10].

On to `CC(C)c1ccc(C(C)C)cc1`, for which the call in [1], in assay [2], in assay [3], in [4], in [7] and in assay [8] was inactive. Moreover, the result in assay [9] and in assay [10] was inactive. Besides, the half-maximal activity concentration (AC50) in assay [6] was 100 µM (active).

For `Cc1ccc2sc3cccc(C)c3c2c1`, the compound was called inactive in assay [1], in [2], in assay [3], in assay [4], in [7] and in assay [8]. Further, the result in assay [9] and in assay [10] was inactive. Further, the AC50 in [6] was 52.9 µM (active).

As for `CNC(=O)Oc1ccc2c(c1)[C@]1(C)CCN(C)[C@@H]1N2C`, the call in assay [1], in [2], in assay [3], in assay [4], in [5] and in [7] was inactive. The outcome in [8], in assay [9] and in [10] was inactive.

In the case of `Cc1ncc([N+](=O)[O-])n1C`, the result in [1], in assay [2], in [3], in assay [4], in assay [5] and in assay [7] was inactive. Also, the call in assay [9] and in assay [10] was inactive.

In the case of `CCCCCCOC(=O)CC`, the call in assay [1], in assay [2], in assay [3], in assay [5], in [6] and in assay [7] was inactive. Further, the result in [8], in assay [9] and in [10] was inactive.

Regarding `Cc1cccc(C)c1C`, the compound was called inactive in assay [1], in [2], in [3], in assay [4], in assay [5] and in assay [7]. Further, the call in assay [8], in assay [9] and in assay [10] was inactive.

As to `CCCc1c(OCCCOc2ccc(OCC(=O)O)cc2)ccc(C(C)=O)c1O`, the compound was classed as inactive in assay [1], in assay [2], in assay [3], in [4], in assay [5] and in assay [7]. The AC50 in assay [8] was 150 µM (active); in assay [9], 79.2 µM (active).

In the case of `Cc1c(N(C)C)c(=O)n(-c2ccccc2)n1C`, the outcome in assay [1], in [2], in [3], in assay [4], in [5] and in assay [7] was inactive. Besides, the compound was classed as inactive in assay [8] and in assay [10].

`N#Cc1nc(Cl)c(Cl)c(Cl)c1Cl`: the AC50 is 4.18 µM (active) in assay [1]; 2.79 µM (active) in [3]; 3.71 µM (active) in [6]; 5.48 µM (active) in assay [7]; 2.63 µM (active) in [9]. In addition, the compound was called inactive in [2], in [4], in assay [5] and in [10].

`CC1=CC(=O)NS(=O)(=O)O1`: the call in assay [1], in assay [2], in assay [3], in assay [4], in [6] and in assay [7] was inactive. In addition, the call in [8], in assay [9] and in assay [10] was inactive.

With `Cc1ccc2n[nH]nc2c1`, the compound was called inactive in assay [1], in [2], in assay [3], in assay [5], in assay [6] and in assay [7]. Also, the result in assay [8] and in assay [9] was inactive.
